From PubChem
IL1B secr inh = qHTS for Inhibitors of Inflammasome Signaling: IL-1-beta AlphaLISA Primary Screen; AID 743279, 2014; THP-1 LPS/ATP IL-1B secretion, AlphaLISA, 16 h; stronger effect = lower value; activity change, % at 57.5 µM; 360,000 compounds, 4.7% hits; in the data active means activity change below about -50%; inconclusive means mostly about -30% to -49%
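THP-1 cells pretreated 1 hr with compounds (up to 57.5 uM final), then stimulated with LPS (250 ng/mL final) plus ATP (1.25 mM final); secreted IL-1B measured by AlphaLISA after 16 hr, decreased signal indicating inhibition.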
MCF10A rerep = A quantitative high throughput screen for small molecules that induce DNA re-replication in MCF 10a normal breast cells; MCF 10A DNA re-replication, Hoechst nuclear intensity, 48 h; Potency, µM (highest dose often 46.1 µM), actives largely listed as activators; 350,000 compounds, 2.9% hits; further: nearly all actives have a fitted effect of over 50% in size
TDP1 cell noCPT = qHTS for Inhibitors of human tyrosyl-DNA phosphodiesterase 1 (TDP1): qHTS in cells in absence of CPT | DT40 Tdp1-/- hTDP1 cells, no CPT, ATP luminescence, 48 h | Potency, µM (titrated, usually from 46.2 µM), most hits filed as inhibitors | 420,000 compounds, 15% hits; further: nearly all actives have a fitted effect of over 55% in size
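Stably hTDP1-transfected Tdp1-null chicken DT40 cells were treated with library compounds minus camptothecin and grown for at least 48 hr at 37 °C, after which cellular ATP was quantified by luminescence.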
BCR signal inh = qHTS Assay to Find Inhibitors of Chronic Active B-Cell Receptor Signaling | Potency, µM (series often up to 46.1 µM), hits mostly inhibitors | ABC-DLBCL IkBa-CBG/CBR reporter, luminescence ratio, 4 h | 340,000 compounds, 0.05% hits; active means well fitted inhibition curve with a large enough effect in the signal ratio, with a control signal flat, not every such curve was filed as active; inconclusive means small, poorly fitted or top-dose-only effect, or effect the other way, or a change in a side signal; the % refers to the signal ratio
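Doxycycline induced both beetle luciferases in TMD8 lymphoma cells; IKK-driven degradation limits the IkappaBalpha-fused green signal, while red luminescence normalises for cell number and nonspecific effects. Compounds tested up to 46 uM, 4 hrs.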
SW480 rereplic = A quantitative high throughput screen for small molecules that induce DNA re-replication in SW480 colon adenocarcinoma cells. SW480 DNA re-replication, Hoechst DNA content imaging, 48 h. Potency, µM (series often up to 46.1 µM), most hits filed as activators. 340,000 compounds, 1.8% hits. AID 624297, 2012; further: nearly all actives have a fitted effect of over 55% in size
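First, 250 cells per well were seeded. Next, compound or vehicle (23 nL) was pinned in, plates sat 48 hr at 37 C. Finally Hoechst was added for 40 min before fluorescence scanning.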
TDP1 cell CPT = qHTS for Inhibitors of human tyrosyl-DNA phosphodiesterase 1 (TDP1): qHTS in cells in presence of CPT | chicken DT40 Tdp1-/-;hTDP1 cells + 20 nM CPT, ATP luminescence, 48 h | Potency, µM (titrated, usually from 46.2 µM), most hits filed as inhibitors | 420,000 compounds, 12% hits | AID 686979, 2013; further: nearly all actives have a fitted effect of over 55% in size
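Cell growth measured by CellTiter-Glo luminescence after a minimum 48 h, 37 C compound exposure with 20 nM CPT in Tdp1-knockout DT40 cells stably expressing hTDP1, seeded 400/well; qHTS titration format.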
Hits are given with their value; – = inactive; ? = inconclusive; · = no result shown; [ ] = dose if it differs, or a comment. Rows were chosen to be rich in hits. Some 19% of all compounds tested hit in one or more screens of this group. Unless noted, the call rests on the fitted dose curve; in most records, active means well fitted curve in the direction sought with a large enough effect; inconclusive means small, poorly fitted or top-dose-only effect, or another doubt; inactive means no such curve, though single readings can be large; an effect the other way counts as inactive or inconclusive.

SMILES	IL1B secr inh	MCF10A rerep	TDP1 cell noCPT	BCR signal inh	SW480 rereplic	TDP1 cell CPT
CCOc1cc(CNc2ccc3c(c2)CCC3)ccc1O	–	–	23µM	?	–	?
NCCCC[C@@H](C(=O)NCCCCCCCCCCC(=O)N1CCNCC1)n1cc(CCO)nn1	–	–	–	–	–	–
CC1CCN(C(=O)COC(=O)Cc2ccc(Br)cc2)CC1	–	–	–	–	–	–
CC(C)(C)OC(=O)N(Cc1ccccc1)Cc1ccccc1OCc1cccc(NC(=O)C2CCC2)c1	–	?	16.4µM	·	–	?
Cc1c(C(=O)N2CCc3ccccc3C2)oc2ccccc12	–	?	?	–	–	?
O=C(CSc1nc(-c2ccccc2)no1)N1CCN(c2ccc(F)cc2)CC1	·	·	–	·	·	–
O=C(O)c1ccc(/C=N/n2cc(-c3ccccc3)[nH]c2=S)cc1	–	–	–	?	–	–
CCOC(=O)c1ccc(Nc2sc(C(=O)c3cccc([N+](=O)[O-])c3)c(N)c2C#N)cc1	–	?	0.73µM	–	?	1µM
Nc1nnnn1/N=C/c1ccc(O)cc1	–	?	–	–	–	–
COc1cc(OC)cc(C(=O)Nc2ccc(C(=O)Nc3ccccc3OC)cc2)c1	?	?	?	–	?	?
CC(C)CCNC(=O)c1ccccc1SCC(=O)NC1CCCCCCC1	–	–	?	?	–	23µM
CNc1nc(NCc2ccccc2)c2sccc2n1	–	·	16µM	·	·	18µM
CC1C(=O)NN=C1C(=O)N/N=C\C(Br)=C\c1ccccc1 (centres undefined)	–	?	14.6µM	?	?	6.51µM
C/C(=N\NC(=O)c1cccc2ccccc12)c1cccs1	–	–	–	–	–	–
COc1cc(C(=O)N(Cc2cc3ccc(C)cc3nc2N(C)C)C2CC2)cc(OC)c1OC	·	·	?	·	·	–[9.04 µM]
Cc1nnc(SCC(=O)N(CCC#N)c2ccc3c(c2)OCCO3)s1	–	–	–	–	–	–
Cn1nc(CC(=O)NC2CCCCCC2)c2ccccc2c1=O	–	–	18µM	–	–	18µM
CCOc1ccc(CCN2C(=O)C(=O)N([C@@H](CC(C)C)CN3CCC[C@H]3CN3C(=O)C(=O)NC[C@@H]3Cc3ccccc3)C[C@@H]2Cc2ccccc2)cc1	?	·	16µM	·	·	16µM
Oc1ccc(Nc2nc(-c3ccccc3F)nc3ccccc23)cc1	–	–	–	?	–	–
N#Cc1ccccc1NC(=O)COC(=O)CN1C(=O)C2CCCCC2C1=O (centres undefined)	–	–	?	?	–	?
O=S(=O)(NN=Cc1cccc(Cl)c1)c1ccccc1	–	·	?	·	·	?
O=C(CSc1nnc(-c2ccco2)o1)NC(=O)C1COc2ccccc2O1 (centres undefined)	–	–	–	–	–	–
COc1ccccc1NC(=O)CCNS(=O)(=O)c1ccc2[nH]c(=O)oc2c1	–	–	?	–	–	23µM
O=C(CN1C(=O)C(=O)c2ccccc21)NC1CCCCC1	–	–	23µM	–	–	26µM
COc1cc(OC)cc(C(=O)NCCC(c2ccccc2)c2ccccc2)c1	–	–	?	–	–	?
SMILES	IL1B secr inh	MCF10A rerep	TDP1 cell noCPT	BCR signal inh	SW480 rereplic	TDP1 cell CPT
O=C(CNC(=O)OCc1ccccc1)NC(Cc1cnc[nH]1)C(=O)O (centres undefined)	–	–	16.4µM	·	–	?
Cc1noc2ncnc(Oc3cc(Cl)ccc3Cl)c12	-102	?	–	–	?	–
Cc1nc(C(C)NC2CCN(c3cccc(NC(=O)c4ccncc4)c3)CC2)cs1 (centres undefined)	·	·	–	·	·	?
Cc1ccccc1CNC(=O)c1csc([C@H]2C[C@H](O)[C@@H](CO)O2)n1	–	·	–	·	·	–
NC(=O)c1cc([N+](=O)[O-])c(Cl)cc1NCc1ccccn1	–	–	26µM	–	?	?
COc1ccc(C(=O)Nc2ccccc2C(=O)N2CCCCC2C)cc1 (centres undefined)	–	–	–	–	–	–
O=C(C1COc2ccccc2O1)N1CCN(c2nc3ccc(F)cc3s2)CC1 (centres undefined)	·	·	21µM	–	·	?
CC1(C)Cc2ccccc2C(/C(=N\Nc2cccc(Cl)c2)C(N)=O)=N1	-54	?	?	?	–	?
Cc1cccc(N2CCN(C(=O)C3CCN(c4ncnc5c4nc4n5CCCCC4)CC3)CC2)c1C	–	?	18.4µM	–	–	18.4µM
COC(=O)c1ccccc1NC(=O)CN(c1ccc(Cl)cc1)S(=O)(=O)c1ccc(OC)cc1	·	·	9.2µM	·	·	21µM
Cn1c(=O)n(C)c2cc([N+](=O)[O-])c(N3CCN(C(=O)C(C)(C)C)CC3)cc21	–	–	13µM	–	–	16.4µM
